Compounds without any hit were thinned out: in the full panel of roughly 83,000, 20% have a hit.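 A percent growth of 40 corresponds to 60% growth inhibition; 0 means no net growth; -100 means all cells died. Active threshold: below 10.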 The source made the active and inactive calls.
Experiments:
Assay in all cases: NCI-60 one-dose screen, 48 h (100 = growth as untreated, 0 = no growth, -100 = all killed)
RPMI-8226 leukemia = conditions: 10 µM unless noted
OVCAR-8 ovarian = conditions: 10 µM unless noted
OVCAR-5 ovarian = conditions: 10 µM unless noted
OVCAR-4 ovarian = conditions: 10 µM unless noted
IGROV1 ovarian = conditions: 10 µM unless noted
OVCAR-3 ovarian = conditions: 10 µM unless noted
HS 578T breast = conditions: 10 µM unless noted
T-47D breast = conditions: 10 µM unless noted
BT-549 breast = conditions: 10 µM unless noted
MDA-MB-435 melanoma = conditions: 10 µM unless noted
SW-620 colon = conditions: 10 µM unless noted
MCF7 breast = conditions: 10 µM
HCT-116 colon = conditions: 10 µM unless noted
HCC-2998 colon = conditions: 10 µM unless noted
KM12 colon = conditions: 10 µM unless noted
SK-OV-3 ovarian = conditions: 10 µM unless noted
NCI/ADR-RES ovarian = conditions: 10 µM unless noted

Measured: growth

COc1ccccc1C1=C(Br)C(=O)c2nc(C)ccc2C1=O
inactive: RPMI-8226 leukemia 104% | OVCAR-8 ovarian 96.8% | OVCAR-5 ovarian 110% | OVCAR-4 ovarian 97.8% | IGROV1 ovarian 97.3% | OVCAR-3 ovarian 81% | HS 578T breast 104% | T-47D breast 69.6% | BT-549 breast 90.4% | MDA-MB-435 melanoma 104% | SW-620 colon 87.9% | MCF7 breast 90.8% | HCT-116 colon 92.1% | HCC-2998 colon 102% | KM12 colon 103%

C=C[C@@H]1CCC/C=C/[C@@H]2C[C@H](O)C[C@H]2[C@H](O)/C=C/C(=O)O1
inactive: RPMI-8226 leukemia 23.6% | OVCAR-8 ovarian 21.4% | OVCAR-4 ovarian 23.8% | SK-OV-3 ovarian 20.5% | IGROV1 ovarian 11.8% | HS 578T breast 31.3% | BT-549 breast 40.6% | MDA-MB-435 melanoma 12.9%
active: OVCAR-3 ovarian -30.8% | T-47D breast -40.9% | SW-620 colon -15.9% | MCF7 breast -14.8% | HCT-116 colon -0.456% | HCC-2998 colon -23.3% | KM12 colon -36.3%

CC(=S)NC(=O)C(=O)/C=C1/NC(=O)C(=O)S1
inactive: OVCAR-8 ovarian 106% | OVCAR-5 ovarian 107% | OVCAR-4 ovarian 106% | SK-OV-3 ovarian 122% | IGROV1 ovarian 109% | OVCAR-3 ovarian 122% | HS 578T breast 107% | NCI/ADR-RES ovarian 103% | T-47D breast 107% | BT-549 breast 106% | MDA-MB-435 melanoma 106% | SW-620 colon 106% | MCF7 breast 104% | HCT-116 colon 114% | HCC-2998 colon 108%

Cc1ccc(Cn2c(N3CCC(C(=O)NCc4cccs4)CC3)nc3ccccc32)cc1
inactive: RPMI-8226 leukemia 73.7% | OVCAR-8 ovarian 94.3% | OVCAR-5 ovarian 107% | SK-OV-3 ovarian 97.4% | OVCAR-3 ovarian 76.6% | HS 578T breast 79.9% | NCI/ADR-RES ovarian 86.2% | T-47D breast 114% | BT-549 breast 75% | MDA-MB-435 melanoma 90% | SW-620 colon 93.6% | MCF7 breast 95.2% | HCT-116 colon 58.1% | HCC-2998 colon 90.1% | KM12 colon 54.8%

COC(=O)c1cc2c(n1Cc1ccccc1)-c1oncc1CCC2
inactive: RPMI-8226 leukemia 49.8% | OVCAR-8 ovarian 76.7% | OVCAR-5 ovarian 87.8% | SK-OV-3 ovarian 93.7% | OVCAR-3 ovarian 65.2% | HS 578T breast 78.2% | NCI/ADR-RES ovarian 40.3% | T-47D breast 74.9% | BT-549 breast 79.6% | SW-620 colon 34.7% | MCF7 breast 40.8% | HCT-116 colon 57.4% | HCC-2998 colon 76.2% | KM12 colon 63%
active: MDA-MB-435 melanoma -13%

CN=c1ccc2nc3ccc(N)cc3sc-2c1
active: OVCAR-8 ovarian 2.77% | OVCAR-4 ovarian -11.2% | NCI/ADR-RES ovarian 5.34% | MDA-MB-435 melanoma -62.6% | MCF7 breast -12.7% | HCT-116 colon 6.01%
inactive: OVCAR-5 ovarian 24.6% | SK-OV-3 ovarian 30.1% | IGROV1 ovarian 22.3% | OVCAR-3 ovarian 10.8% | HS 578T breast 59% | T-47D breast 20.1% | BT-549 breast 52.4% | SW-620 colon 10.8% | HCC-2998 colon 49.8% | KM12 colon 27.9%

S=C1CCCC(=S)N1
inactive: OVCAR-8 ovarian 105% | OVCAR-5 ovarian 100% | OVCAR-4 ovarian 104% | SK-OV-3 ovarian 91.6% | IGROV1 ovarian 107% | OVCAR-3 ovarian 112% | HS 578T breast 99.8% | NCI/ADR-RES ovarian 99.5% | BT-549 breast 102% | MDA-MB-435 melanoma 106% | SW-620 colon 105% | MCF7 breast 105% | HCT-116 colon 102% | HCC-2998 colon 111% | KM12 colon 105%

O=C(/C=C/c1ccccn1)c1ccc(OCc2nnc(-c3ccc(Cl)cc3)o2)cc1
inactive: OVCAR-8 ovarian 20.8% | OVCAR-5 ovarian 89.6% | OVCAR-4 ovarian 31% | SK-OV-3 ovarian 26.8% | OVCAR-3 ovarian 18.6% | HS 578T breast 65.7% | NCI/ADR-RES ovarian 42.5% | BT-549 breast 16.5% | HCC-2998 colon 28%
active: IGROV1 ovarian -22.6% | T-47D breast -13.7% | MDA-MB-435 melanoma -66.2% | SW-620 colon -43.6% | MCF7 breast -28.3% | HCT-116 colon -71.6% | KM12 colon -69.9%

CCOC(=O)CSc1c(-c2ccccc2)c2cc(Cl)ccc2[nH]c1=O
inactive: OVCAR-8 ovarian 115% | OVCAR-5 ovarian 105% | OVCAR-4 ovarian 89.1% | SK-OV-3 ovarian 107% | IGROV1 ovarian 99.1% | OVCAR-3 ovarian 106% | HS 578T breast 84.2% | NCI/ADR-RES ovarian 84.3% | T-47D breast 98.1% | BT-549 breast 103% | MDA-MB-435 melanoma 99.8% | SW-620 colon 102% | MCF7 breast 93.3% | HCT-116 colon 92.1% | HCC-2998 colon 103% | KM12 colon 98.1%

O=C(CN1C=NC2C(N3CCOCC3)=NC=NC21)c1cccc2ccccc12 (stereo not drawn)
inactive: OVCAR-8 ovarian 97% | OVCAR-5 ovarian 92% | OVCAR-4 ovarian 97.1% | IGROV1 ovarian 90.8% | OVCAR-3 ovarian 101% | HS 578T breast 102% | NCI/ADR-RES ovarian 104% | T-47D breast 90.7% | BT-549 breast 109% | MDA-MB-435 melanoma 99.3% | SW-620 colon 96% | MCF7 breast 89.3% | HCT-116 colon 102% | HCC-2998 colon 120% | KM12 colon 102%

CN1C(=O)N(C)C2C1NN=c1s/c(=C\c3c[nH]c4ccccc34)c(=O)n12 (stereo not drawn)
inactive: OVCAR-8 ovarian 24.1% | OVCAR-5 ovarian 42.7% | OVCAR-4 ovarian 103% | IGROV1 ovarian 18.7% | HS 578T breast 18.7% | NCI/ADR-RES ovarian 15.6% | T-47D breast 82.6% | BT-549 breast 12.3% | MDA-MB-435 melanoma 102% | SW-620 colon 28.6% | MCF7 breast 16% | HCC-2998 colon 27.3%
active: OVCAR-3 ovarian 8.1% | HCT-116 colon 5.95% | KM12 colon 4.61%

NS(=O)(=O)c1ccc(CCN=C=S)cc1
inactive: OVCAR-8 ovarian 30.1% | OVCAR-5 ovarian 85.5% | OVCAR-4 ovarian 42.8% | SK-OV-3 ovarian 122% | IGROV1 ovarian 25.6% | HS 578T breast 39.7% | NCI/ADR-RES ovarian 83.6% | BT-549 breast 63.8% | MDA-MB-435 melanoma 27.9% | HCC-2998 colon 81.1%
active: OVCAR-3 ovarian -18.6% | SW-620 colon -22.9% | MCF7 breast 2.99% | HCT-116 colon 0.727% | KM12 colon 8.37%

O=C(NC1CCN(Cc2ccccc2)CC1)c1cc2nc(-c3ccc(Cl)s3)cc(C(F)(F)F)n2n1
inactive: OVCAR-5 ovarian 93.2% | OVCAR-4 ovarian 66.4% | SK-OV-3 ovarian 92.6% | IGROV1 ovarian 118% | OVCAR-3 ovarian 89.9% | HS 578T breast 87.3% | T-47D breast 97.1% | BT-549 breast 66% | HCC-2998 colon 84.2% | KM12 colon 37.1%
active: RPMI-8226 leukemia -18.4% | MDA-MB-435 melanoma -82% | SW-620 colon -6.12% | MCF7 breast -68.2%

O=Nc1c(O)ccc2ccccc12.O=Nc1c(O)ccc2ccccc12.O=Nc1c([O-])ccc2ccccc12.[Fe+3]
inactive: OVCAR-8 ovarian 98.4% | OVCAR-5 ovarian 109% | OVCAR-4 ovarian 104% | SK-OV-3 ovarian 112% | IGROV1 ovarian 91.1% | OVCAR-3 ovarian 102% | HS 578T breast 113% | NCI/ADR-RES ovarian 104% | T-47D breast 104% | BT-549 breast 103% | MDA-MB-435 melanoma 109% | SW-620 colon 97.3% | MCF7 breast 89.2% | HCT-116 colon 97.1% | HCC-2998 colon 113% | KM12 colon 116%

Reference: PubChem BioAssay (NCI)
